The nature of experiment [1]: Quantitative High-Throughput drug screen in 47 multiple myeloma cell lines against the NCATS MIPE library collection: KMS28PE_JCRB cell viability assay (AID 1918983). Also: nearly all actives have a fitted effect of over 35% in size. Also: potency is read from the fitted curve at half-maximal effect. Put shortly: (§1)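 ATP-based CellTiter-Glo luminescence after 48 h drug exposure (37 °C, 5% CO2) of 500 myeloma cells per well. DMSO-only wells set 100% viability, media-only wells 0%; MIPE 4.0 library added by pin tool.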

Experiment [2] in a line: Quantitative High-Throughput drug screen in 47 multiple myeloma cell lines against the NCATS MIPE library collection: OPM1_PLB cell viability assay (AID 1918989). Also: nearly all actives have a fitted effect of over 40% in size. Also: potency is read from the fitted curve at half-maximal effect. The method, boiled down: as §1
Experiment [3] can be described thus: Quantitative High-Throughput drug screen in 47 multiple myeloma cell lines against the NCATS MIPE library collection: SKMM1_PLB cell viability assay (AID 1919863). Also: nearly all actives have a fitted effect of over 35% in size. Also: potency is read from the fitted curve at half-maximal effect. Conditions: SKMM1 myeloma viability, CellTiter-Glo ATP, 48 h; viability: stronger effect = lower value. Put shortly:
as §1
(In general: ATP-based viability assays read luminescence as a measure of living cells.)

A short description of experiment [4]: Quantitative High-Throughput drug screen in 47 multiple myeloma cell lines against the NCATS MIPE library collection: U266_ATCC cell viability assay (AID 1919864). Also: nearly all actives have a fitted effect of over 35% in size. Also: potency is read from the fitted curve at half-maximal effect. The method, boiled down: as §1
Experiment [5] in a line: Quantitative High-Throughput drug screen in 47 multiple myeloma cell lines against the NCATS MIPE library collection: XG6_PLB cell viability assay (AID 1919865). Also: nearly all actives have a fitted effect of over 40% in size. Also: potency is read from the fitted curve at half-maximal effect. The method, boiled down:
as §1

Experiment [6] can be described thus: Quantitative High-Throughput drug screen in 47 multiple myeloma cell lines against the NCATS MIPE library collection: XG1_PLB cell viability assay (AID 1919866). Also: nearly all actives have a fitted effect of over 35% in size. Also: potency is read from the fitted curve at half-maximal effect. The method, boiled down: as §1
Experiment [7] can be described thus: Quantitative High-Throughput drug screen in 47 multiple myeloma cell lines against the NCATS MIPE library collection: UTMC2_PLB cell viability assay (AID 1919868). Also: nearly all actives have a fitted effect of over 55% in size. Also: potency is read from the fitted curve at half-maximal effect. Conditions: CellTiter-Glo ATP luminescence, 48 h; viability (% of DMSO control): at 45.8 µM (top of the series). Put shortly: as §1
Experiment [8] is described as follows: Quantitative High-Throughput drug screen in 47 multiple myeloma cell lines against the NCATS MIPE library collection: PE2_PLB cell viability assay (AID 1919869). Also: nearly all actives have a fitted effect of over 35% in size. Also: potency is read from the fitted curve at half-maximal effect. Put shortly: as §1
The nature of experiment [9]: Quantitative High-Throughput drug screen in 47 multiple myeloma cell lines against the NCATS MIPE library collection: PCM6_Riken cell viability assay (AID 1919870). Also: nearly all actives have a fitted effect of over 30% in size. Also: potency is read from the fitted curve at half-maximal effect. The method, boiled down:
as §1

A short description of experiment [10]: Quantitative High-Throughput drug screen in 47 multiple myeloma cell lines against the NCATS MIPE library collection: OPM2_DSMZ cell viability assay (AID 1919872). Also: nearly all actives have a fitted effect of over 30% in size. Also: potency is read from the fitted curve at half-maximal effect. The method, boiled down: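 Relative luminescence from CellTiter-Glo served as the viability signal, referenced to DMSO-treated (100%) and cell-free medium (0%) controls. Treatment lasted 48 hours at 37C with 500 cells per well.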

Experiment [11] in a line: Quantitative High-Throughput drug screen in 47 multiple myeloma cell lines against the NCATS MIPE library collection: KMS11_JCRBsus cell viability assay (AID 1919873). Also: nearly all actives have a fitted effect of over 50% in size. Also: potency is read from the fitted curve at half-maximal effect. The method, boiled down:
as §1

The nature of experiment [12]: Quantitative High-Throughput drug screen in 47 multiple myeloma cell lines against the NCATS MIPE library collection: KMS28BM_JCRB cell viability assay (AID 1919874). Also: nearly all actives have a fitted effect of over 35% in size. Also: potency is read from the fitted curve at half-maximal effect. Put shortly:
as §1

Experiment [13] can be described thus: Quantitative High-Throughput drug screen in 47 multiple myeloma cell lines against the NCATS MIPE library collection: OCIMY5_PLB cell viability assay (AID 1918988). Also: nearly all actives have a fitted effect of over 65% in size. Also: potency is read from the fitted curve at half-maximal effect. The method, boiled down:
as §1

Experiment [14] can be described thus: Quantitative High-Throughput drug screen in 47 multiple myeloma cell lines against the NCATS MIPE library collection: L363_DSMZ cell viability assay (AID 1918984). Also: potency is read from the fitted curve at half-maximal effect; nearly all actives have a fitted effect of over 40% in size. Conditions: L363 myeloma viability, CellTiter-Glo ATP luminescence, 48 h; viability (% of control): at 45.8 µM (top of the series). Put shortly:
as §1

Experiment [15] is described as follows: Quantitative High-Throughput drug screen in 47 multiple myeloma cell lines against the NCATS MIPE library collection: KMS34_JCRB cell viability assay (AID 1918985). Also: potency is read from the fitted curve at half-maximal effect; nearly all actives have a fitted effect of over 40% in size. The method, boiled down:
as §1

Experiment [16] is described as follows: Quantitative High-Throughput drug screen in 47 multiple myeloma cell lines against the NCATS MIPE library collection: OCIMY7_PLB cell viability assay (AID 1918987). Also: nearly all actives have a fitted effect of over 65% in size. Also: potency is read from the fitted curve at half-maximal effect. Conditions: OCI-MY7 myeloma viability, CellTiter-Glo ATP, 48 h; viability (% of DMSO): at 45.8 µM (top of the series). The method, boiled down: as §1
Experiment [17] is described as follows: Quantitative High-Throughput drug screen in 47 multiple myeloma cell lines against the NCATS MIPE library collection: RPMI8226_ATCC cell viability assay (AID 1919871). Also: nearly all actives have a fitted effect of over 30% in size. Also: potency is read from the fitted curve at half-maximal effect. The method, boiled down:
as §1

Experiment [18] in a line: Quantitative High-Throughput drug screen in 47 multiple myeloma cell lines against the NCATS MIPE library collection: VP6_DJ cell viability assay (AID 1919867). Also: nearly all actives have a fitted effect of over 40% in size. Also: potency is read from the fitted curve at half-maximal effect. Put shortly: as §1
Experiment [19] addresses Cytochrome P450 3A4 (Homo sapiens) (UniProt P08684). Nature of the experiment: qHTS for inhibitors of CYP3A4 against the NCATS DSHEA and TCM libraries (AID 1919971).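 Also: % is scaled to controls: 0 for no effect and ±100 for the full control effect; inhibition lowers luminescence from luciferin made by CYP3A4.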 The method, boiled down: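 Concentration-response screening with isoform-matched pro-luciferin substrates. The CYP reaction was initiated by NADPH regenerating solution and ran 30-45 min in darkness at room temperature.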

Inconclusive results are not listed. Unmarked numbers belong to inactive results. Calls of active or inactive are those of the source. Calls follow the shape of the dose curve; as a rule, active = well fitted curve in the direction sought with a large enough effect; inconclusive = small, poorly fitted or top-dose-only effect, or another doubt; inactive = no such curve, though single readings can be large; an effect the other way counts as inactive or inconclusive.

Sequence of Cytochrome P450 3A4 (Homo sapiens) (P08684 whole entry, looked up, canonical isoform): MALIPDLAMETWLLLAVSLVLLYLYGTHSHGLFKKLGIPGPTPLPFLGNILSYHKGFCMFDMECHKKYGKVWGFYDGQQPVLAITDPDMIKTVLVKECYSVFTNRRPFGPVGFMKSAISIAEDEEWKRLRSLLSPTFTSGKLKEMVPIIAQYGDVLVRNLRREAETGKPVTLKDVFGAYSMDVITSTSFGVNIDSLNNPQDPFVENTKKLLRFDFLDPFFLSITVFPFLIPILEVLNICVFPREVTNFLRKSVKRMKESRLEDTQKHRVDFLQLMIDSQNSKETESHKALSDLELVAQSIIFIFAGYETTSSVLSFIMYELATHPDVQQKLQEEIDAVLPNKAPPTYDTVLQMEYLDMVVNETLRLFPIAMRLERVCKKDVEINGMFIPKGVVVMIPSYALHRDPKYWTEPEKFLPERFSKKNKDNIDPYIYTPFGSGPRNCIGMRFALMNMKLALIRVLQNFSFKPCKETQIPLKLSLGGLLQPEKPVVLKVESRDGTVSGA

Regarding `CC1(C)[C@H]2CC[C@]3(C)[C@@H](C(=O)C=C4[C@@H]5C[C@@](C)(C(=O)O)CC[C@]5(C)CC[C@]43C)[C@@]2(C)CC[C@@H]1O`, the Potency was 18.7 µM (active) in [1] and 11.8 µM (active) in [3]. For the same compound, the Potency entry in experiment [2], in experiment [4], in [5], in experiment [6], in experiment [7] and in experiment [8] was “inactive” in each case. Besides, the Potency entry in experiment [9], in experiment [10], in experiment [11] and in [12] was “inactive” throughout.
Take `Cc1nc2c([nH]1)CCN(C(=O)c1ccc(NC(=O)c3ccccc3-c3ccccc3)cc1)c1ccccc1-2`: the Potency entry in [1], in experiment [6], in experiment [10] and in experiment [12] was “inactive” each time.
The viability is a read-out of living cells in per cent, often relative to untreated cells. In the case of `CN(C)N=Nc1nc[nH]c1C(N)=O`, the Potency result in experiment [1], in [4], in experiment [9], in [10] and in experiment [11] was “inactive” throughout. Moreover, the Potency in [13] was 20.9 µM (active); in experiment [2] it was 4.18 µM (active); in experiment [5], 5.26 µM (active); in experiment [6] it was 2.64 µM (active). Also, the viability in [3] is 140%.
For the compound `Cc1ccc2c(c1)c1c(n2CCc2ccc(C)nc2)CCN(C)C1`, the Potency result in experiment [1], in [4], in experiment [8], in experiment [9], in [11] and in experiment [12] was “inactive” in each case. Besides, the Potency in [5] is 16.6 µM (active).
Regarding `COc1ccc(CCC(=O)Nc2nc3ccc(Cl)cc3s2)cc1OC`, the Potency entry in experiment [1], in experiment [2] and in experiment [10] was “inactive” in each case. Further, the Potency in [4] is 16.6 µM (active); in experiment [5], 23.5 µM (active); in experiment [6], 16.6 µM (active); in experiment [8], 23.5 µM (active); in experiment [11] it was 11.8 µM (active).
Regarding `CC1=C[C@@H]2[C@@H]([C@@H](O)C[C@@]3(C)[C@H]2C[C@@H](C)[C@]3(O)C(=O)CO)[C@@]2(C)Cc3cnn(-c4ccccc4)c3C=C12`, the Potency in experiment [14] was 0.0332 µM (active); in experiment [15], 23.5 µM (active); in experiment [16], 9.35 µM (active); in experiment [13], 1.87 µM (active); in [3] it was 18.7 µM (active); in experiment [4], 20.9 µM (active). For the same compound, the Potency is 20.9 µM (active) in experiment [5]; 23.5 µM (active) in experiment [8]; 0.0264 µM (active) in experiment [17]; 20.9 µM (active) in experiment [10]; 0.0059 µM (active) in experiment [11].
With `Cc1cnc(CNC(=O)c2c(=O)c3ccc(N4CCCN(C)CC4)nc3n3c2sc2ccccc23)cn1`, the Potency was 12.9 µM (active) in experiment [1]; 10.2 µM (active) in experiment [13]; 5.75 µM (active) in experiment [3]; 1.82 µM (active) in experiment [4]; 5.12 µM (active) in experiment [5]. In addition, the Potency entry in [2], in experiment [6], in experiment [18], in [8], in experiment [11] and in experiment [12] was “inactive” each time.
For `CN(CC=CC#CC(C)(C)C)Cc1cccc2ccccc12`, the Potency result in experiment [1], in experiment [11] and in [12] was “inactive” in each case.
For `Cc1cc2nc3c(=O)[nH]c(=O)nc-3n(CC(O)C(O)C(O)CO)c2cc1C` (stereo not drawn), the Potency is 0.0833 µM (active) in experiment [1]; 18.7 µM (active) in [2]; 20.9 µM (active) in [3]; 7.43 µM (active) in experiment [5]; 5.9 µM (active) in [12]. Further, the Potency result in experiment [4], in experiment [7], in experiment [8], in experiment [10] and in experiment [11] was “inactive” in each case. Besides, the outcome in experiment [19] was inactive.
As for `Nc1ncnc2c1ncn2[C@@H]1O[C@H](CO)[C@@H](O)[C@@H]1O`, the Potency was 1.05 µM (active) in experiment [14]; 18.7 µM (active) in experiment [15]; 16.6 µM (active) in experiment [13]; 7.43 µM (active) in experiment [4]; 2.64 µM (active) in [5]; 0.166 µM (active) in experiment [18]. Further, the Potency in experiment [8] was 14.8 µM (active); in experiment [9], 1.18 µM (active); in experiment [11] it was 5.26 µM (active). Moreover, in [16], the viability (% of DMSO) was 126% (active). In experiment [3], the viability was 106%. For the same compound, the Potency result in [17] is “inactive”.
Take `O=c1[nH]c(=O)n([C@H]2C[C@@H](O)[C@@H](CO)O2)cc1I`: the Potency entry in experiment [1], in [13], in experiment [5], in [6], in experiment [8] and in experiment [12] was “inactive” each time. The viability in [3] is 119%. In [11], the Potency is 2.09 µM (active).
For `O=C(c1ccc(C=Cc2n[nH]c3ccccc23)cc1)N1CCNCC1`, the Potency in experiment [14] was 3.72 µM (active); in [15], 10.5 µM (active); in [16] it was 0.662 µM (active); in experiment [13] it was 14.8 µM (active); in experiment [2], 2.64 µM (active); in experiment [4], 18.7 µM (active). Further, the Potency in [5] was 14.8 µM (active); in experiment [6], 0.833 µM (active); in experiment [7], 0.332 µM (active); in experiment [8], 5.9 µM (active); in experiment [9], 16.6 µM (active); in experiment [10] it was 10.5 µM (active). The Potency in experiment [11] is 1.05 µM (active).
Consider `COc1cc2c(cc1OC)[C@@H]1Cc3ccc(OC)c(OC)c3CN1CC2`, for which the Potency in [1] is 20.9 µM (active); in [13] it was 5.9 µM (active); in [4], 11.8 µM (active); in experiment [17], 18.7 µM (active); in experiment [10], 13.2 µM (active); in experiment [11] it was 7.43 µM (active). In experiment [12], the Potency was 8.33 µM (active). Further, the Potency entry in experiment [5] and in experiment [6] was “inactive” each time.
On to `CC[C@H](CC#N)OC(=O)N[C@@H](C)c1cccc(NC(=O)Nc2ccc(-c3cnco3)c(OC)c2)c1`, for which the Potency in experiment [14] was 18.7 µM (active); in experiment [16], 3.72 µM (active); in experiment [13], 3.72 µM (active); in experiment [2], 13.2 µM (active); in experiment [3], 1.18 µM (active); in experiment [4], 1.48 µM (active). Further, the Potency is 2.96 µM (active) in experiment [5]; 1.32 µM (active) in [18]; 1.18 µM (active) in experiment [7]; 4.18 µM (active) in experiment [8]; 1.32 µM (active) in experiment [9]; 2.64 µM (active) in [17]. Also, the Potency was 0.372 µM (active) in [11] and 2.09 µM (active) in experiment [12].
As for `O=S(=O)(O)c1ccc2cc(N=Nc3cc(S(=O)(=O)O)c4cccnc4c3O)ccc2c1`, the Potency in [1] was 18.7 µM (active); in experiment [13] it was 9.35 µM (active); in [2], 13.2 µM (active); in experiment [3], 18.7 µM (active); in experiment [4], 13.2 µM (active); in experiment [6], 5.9 µM (active). For the same compound, the figures for the Potency in [18], in experiment [8] and in [12] were 16.6 µM (active), 3.32 µM (active) and 1.87 µM (active), respectively. The Potency result in experiment [10] is “inactive”.
